This passage reports inhibition results from PubChem BioAssay AID602261 (Sanford-Burnham Center for Chemical Genomics, 2012).

SMILES strings stand for the structures. The whole screen tested about 360,000 compounds, of which about 2,400 (0.67%) were called active.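 Rule for the calls: active = compounds whose normalised, plate-corrected inhibition of enzyme fluorescence in the single-dose primary screen is 50% or more; inactive = the rest.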 For the sample, actives were picked, then their nearest neighbours and some compounds at random.

Chain of Fatty acid synthase (Homo sapiens) (P49327 whole entry, looked up, the tested form may be a part): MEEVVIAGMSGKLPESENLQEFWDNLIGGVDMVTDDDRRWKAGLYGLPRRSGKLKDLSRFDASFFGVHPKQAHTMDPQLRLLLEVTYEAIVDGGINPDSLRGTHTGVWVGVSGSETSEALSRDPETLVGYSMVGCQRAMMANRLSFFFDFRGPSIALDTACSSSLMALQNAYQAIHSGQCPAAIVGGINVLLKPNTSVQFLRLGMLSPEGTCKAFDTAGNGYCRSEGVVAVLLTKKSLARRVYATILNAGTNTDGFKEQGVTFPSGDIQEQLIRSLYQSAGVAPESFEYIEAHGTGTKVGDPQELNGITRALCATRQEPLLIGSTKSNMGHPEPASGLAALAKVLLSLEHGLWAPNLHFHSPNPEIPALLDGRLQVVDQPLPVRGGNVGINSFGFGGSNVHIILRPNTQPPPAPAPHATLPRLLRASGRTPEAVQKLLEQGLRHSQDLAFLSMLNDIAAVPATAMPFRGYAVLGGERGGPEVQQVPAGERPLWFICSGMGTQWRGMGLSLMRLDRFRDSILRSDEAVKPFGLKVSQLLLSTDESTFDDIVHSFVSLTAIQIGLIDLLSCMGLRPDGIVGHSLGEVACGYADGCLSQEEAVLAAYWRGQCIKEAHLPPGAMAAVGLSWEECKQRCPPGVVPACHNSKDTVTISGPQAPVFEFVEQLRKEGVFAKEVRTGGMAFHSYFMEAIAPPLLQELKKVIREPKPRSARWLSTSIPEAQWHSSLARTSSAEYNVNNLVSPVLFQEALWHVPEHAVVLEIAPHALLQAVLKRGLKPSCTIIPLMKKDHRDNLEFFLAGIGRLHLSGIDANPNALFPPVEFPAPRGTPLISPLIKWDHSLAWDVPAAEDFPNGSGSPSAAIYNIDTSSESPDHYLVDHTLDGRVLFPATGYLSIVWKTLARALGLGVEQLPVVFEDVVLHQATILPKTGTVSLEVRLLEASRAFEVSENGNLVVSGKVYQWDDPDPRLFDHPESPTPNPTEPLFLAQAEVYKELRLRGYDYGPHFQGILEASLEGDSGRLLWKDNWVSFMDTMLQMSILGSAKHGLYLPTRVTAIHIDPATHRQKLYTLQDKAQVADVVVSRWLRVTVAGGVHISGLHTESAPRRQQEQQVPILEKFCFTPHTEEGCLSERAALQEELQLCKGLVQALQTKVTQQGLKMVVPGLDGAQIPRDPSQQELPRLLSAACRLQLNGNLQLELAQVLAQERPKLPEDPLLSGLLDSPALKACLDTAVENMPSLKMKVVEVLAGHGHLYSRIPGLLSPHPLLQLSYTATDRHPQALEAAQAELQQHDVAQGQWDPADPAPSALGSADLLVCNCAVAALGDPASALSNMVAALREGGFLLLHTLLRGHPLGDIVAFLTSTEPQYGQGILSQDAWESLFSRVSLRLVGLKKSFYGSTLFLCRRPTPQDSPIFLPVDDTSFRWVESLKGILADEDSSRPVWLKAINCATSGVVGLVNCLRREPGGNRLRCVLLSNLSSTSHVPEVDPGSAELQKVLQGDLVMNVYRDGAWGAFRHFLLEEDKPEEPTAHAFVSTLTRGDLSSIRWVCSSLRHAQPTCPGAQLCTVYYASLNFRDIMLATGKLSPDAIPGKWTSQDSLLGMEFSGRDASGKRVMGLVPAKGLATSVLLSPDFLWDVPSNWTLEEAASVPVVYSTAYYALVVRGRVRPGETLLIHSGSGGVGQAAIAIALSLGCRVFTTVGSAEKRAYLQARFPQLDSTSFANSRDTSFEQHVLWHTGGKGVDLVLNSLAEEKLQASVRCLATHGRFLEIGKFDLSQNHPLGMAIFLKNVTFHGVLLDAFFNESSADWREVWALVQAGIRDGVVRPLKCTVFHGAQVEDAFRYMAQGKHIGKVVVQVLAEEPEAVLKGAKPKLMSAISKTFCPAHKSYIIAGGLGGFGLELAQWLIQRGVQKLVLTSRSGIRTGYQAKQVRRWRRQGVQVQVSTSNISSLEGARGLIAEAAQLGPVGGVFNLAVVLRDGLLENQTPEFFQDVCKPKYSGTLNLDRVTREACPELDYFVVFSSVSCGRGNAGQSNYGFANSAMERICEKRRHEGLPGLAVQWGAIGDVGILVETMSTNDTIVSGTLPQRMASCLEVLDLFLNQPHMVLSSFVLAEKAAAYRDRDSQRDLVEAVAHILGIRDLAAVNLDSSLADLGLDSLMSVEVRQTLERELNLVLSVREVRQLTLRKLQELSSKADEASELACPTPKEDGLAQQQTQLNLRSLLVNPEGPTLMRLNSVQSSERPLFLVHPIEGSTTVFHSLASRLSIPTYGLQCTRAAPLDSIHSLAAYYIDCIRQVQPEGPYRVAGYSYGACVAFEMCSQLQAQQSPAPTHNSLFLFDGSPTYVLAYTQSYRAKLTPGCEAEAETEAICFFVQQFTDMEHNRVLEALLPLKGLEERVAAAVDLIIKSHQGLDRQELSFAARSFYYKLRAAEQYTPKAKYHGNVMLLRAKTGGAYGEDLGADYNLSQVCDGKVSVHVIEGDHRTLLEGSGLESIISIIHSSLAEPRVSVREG

This experiment has as its target Fatty acid synthase (Homo sapiens) (UniProt P49327). The experiment can be described thus: FAS thioesterase domain inhibitors, primary screen, biochemical, fluorescence intensity, uHTS (AID 602261).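 Note: 0% = DMSO with enzyme and 100% = substrate without enzyme.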 As to conditions: recombinant FAS-TE, OMFH fluorogenic substrate, fluorescence endpoint; at 15 µM; hits give high values.
`Cc1ccc2c(c1)C(O)(CC(=O)c1cccc(-n3cccc3)c1)C(=O)N2` (centres undefined): the inhibition was 2.6% (inactive). For `O=C(NCCC1=CCCCC1)c1ccc(Cl)c([N+](=O)[O-])c1` the value was 59.5% (active); for `COc1ccc(NC(=O)NN2CCN(C)CC2)c(OC)c1`, -6% (inactive). As to `Cc1ccc(NC(=O)CSc2nnc(CNC(=O)c3ccccc3F)o2)cc1`, the inhibition is -4.2% (inactive). For `CCOC(=O)N1CCN(Cc2nc3cc(NC(C)=O)ccc3n2C)CC1` the value was -7% (inactive).

As for `O=S(=O)(c1ccc(F)cc1)n1ccc(-c2cnc(-c3ccccc3)s2)n1`, the inhibition is 67.2% (active). With `COc1ccc(NC(=O)CNc2cc(S(=O)(=O)N3CCOCC3)ccc2N2CCOCC2)c(OC)c1`, the inhibition is -2.5% (inactive). For `O=S(=O)(c1ccc(Cl)cc1)c1nc(-c2ccco2)oc1N1CCCCC1` the value was 17.9% (inactive); for `O=C(NCCCn1ccnc1)C(=O)NCC1OCCN1S(=O)(=O)c1cc(F)ccc1F` (centres undefined), -10.1% (inactive); for `Fc1ccc(-n2c(Cc3ccccc3)nnc2SCc2nc(-c3ccc(Cl)cc3)no2)cc1`, 52.6% (active). With `COc1ccc(-c2cc(NC=O)c3ncc(-c4ccccc4)n3c2)cc1OC` the figure was 28.3% (inactive). With `COc1ccccc1C(=O)OCC(=O)Nc1cccc(S(=O)(=O)NC2=NCCCCC2)c1` the figure was -6.9% (inactive).

Regarding `C[C@H]1CN([C@@H](C)CO)C(=O)CCCn2nncc2CO[C@@H]1CN(C)Cc1ccc(Oc2ccccc2)cc1`, the inhibition was -4.9% (inactive). For `COc1ccc(CN2C(CC(=O)Nc3cccnc3)c3ccc(C(F)(F)F)cc3S2(=O)=O)cc1` (centres undefined) the value was 14.3% (inactive).

As to `O=C(Nc1nnc(SCc2ccccc2Cl)s1)c1cccc([N+](=O)[O-])c1`, the inhibition is 58.6% (active). With `CN1C(C(=O)NCc2ccco2)CC2Cn3c(nc4ccccc43)C21` (centres undefined) the figure was -11.9% (inactive); with `O=C(/C=C/c1cccc([N+](=O)[O-])c1)N1CCN(Cc2ccccc2)CC1`, 69.8% (active); with `Cc1ccccc1CSc1nnc(-c2ccccn2)n1N`, -5.3% (inactive).

Turning to `COc1cc(OC)cc(-c2cc3nc(C4CCN(C(=O)OC(C)(C)C)CC4)cc(=O)n3[nH]2)c1`, the inhibition was -5.7% (inactive).

Turning to `COCCNC(=O)CSc1nc2c(n1-c1ccccc1)CCCC2`, the inhibition is -7.1% (inactive). For `Oc1c(Cl)cc(Cl)c(Cl)c1Cc1c(O)c(Cl)cc(Cl)c1Cl` the value was 83.7% (active). Take `Cc1cc(C)c(C2C3=C(Nc4c2c(C)nn4-c2ccccn2)c2ccccc2C3=O)c(C)c1` (centres undefined): the inhibition is 68.9% (active). With `COCCn1c(SCC(=O)Nc2cc(Cl)ccc2OC)nc2c(c1=O)SC(C)C2` (centres undefined) the figure was 20.2% (inactive); with `O=C(NCc1ccccc1)C1CCN(C(=O)Cc2ccccc2)CC1`, -4.1% (inactive).
